Screening results from PubChem BioAssay.
Rows were chosen to be rich in hits. Some 1.5% of all compounds tested hit in one or more screens of this group.
Nrf2 activator: Nrf2 pathway activation. AREc32 ARE-luciferase reporter (MCF7-derived line), luminescence, 24 h. Potency, µM (titrated, usually from 46.1 µM), inactives show top-dose activation, most hits filed as activators. 410,000 compounds, 0.31% hits; also: potency is read from the fitted curve at half-maximal effect; % of control where 0% means no effect; nearly all actives have a fitted effect of over 65% in size
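Reporter line AREc32 (ARE-Fluc), seeded overnight in OPTI-MEM with 5% FBS; compound pin-transferred, 24 hr at 37 deg C, 5% CO2; luminescent read-out.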
ALOX12 inh: ALOX12 (human) lipoxygenase inhibition | Potency, µM (series often up to 108 µM), without a hit: at the highest dose activity change, negative = inhibition, most hits filed as inhibitors | 580,000 compounds, 1.1% hits | P18054 | AID 1671190 | purified 12hLO, xylenol orange hydroperoxide absorbance; also: potency is read from the fitted curve at half-maximal effect; % is scaled to controls: 0 for no effect and ±100 for the full control effect
Target sequence (P18054 whole entry, looked up): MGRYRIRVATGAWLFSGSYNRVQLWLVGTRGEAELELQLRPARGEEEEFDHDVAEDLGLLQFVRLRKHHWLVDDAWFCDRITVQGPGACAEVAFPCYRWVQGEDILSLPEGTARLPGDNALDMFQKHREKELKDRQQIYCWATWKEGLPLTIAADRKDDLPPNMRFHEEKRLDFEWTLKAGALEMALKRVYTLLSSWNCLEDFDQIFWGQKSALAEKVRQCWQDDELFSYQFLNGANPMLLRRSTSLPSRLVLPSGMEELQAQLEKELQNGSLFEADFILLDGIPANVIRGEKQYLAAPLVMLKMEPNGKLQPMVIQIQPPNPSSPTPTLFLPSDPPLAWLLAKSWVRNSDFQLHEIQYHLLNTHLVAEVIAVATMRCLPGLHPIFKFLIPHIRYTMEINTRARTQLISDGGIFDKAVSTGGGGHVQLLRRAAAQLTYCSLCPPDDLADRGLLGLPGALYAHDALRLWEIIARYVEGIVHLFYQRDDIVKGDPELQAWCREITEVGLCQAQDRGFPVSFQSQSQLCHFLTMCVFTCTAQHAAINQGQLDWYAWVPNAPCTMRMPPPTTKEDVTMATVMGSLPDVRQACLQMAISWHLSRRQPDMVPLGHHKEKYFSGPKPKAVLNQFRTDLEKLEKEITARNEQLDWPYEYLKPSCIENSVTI
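Hydroperoxide product was detected by ferrous iron/xylenol orange as the 573 to 405 nm absorbance ratio. Arachidonic acid at 40 uM (final) was turned over for 30 min at room temperature by 150 nM human 12hLO, pH 7.0 Hepes buffer, after 15 min compound preincubation.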
Integrin act MD: activates integrin-mediated alleviation for muscular dystrophy | alpha7betagal myoblasts, beta-gal FDG fluorescence, 48 h | Potency, µM (top dose mostly 38.3 µM), for inactives: at the highest dose activation, actives largely listed as activators | 350,000 compounds, 0.064% hits | AID 624291;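 also: potency is read from the fitted curve at half-maximal effect; 100% = response of the positive control SU9516; nearly all actives have a fitted effect of over 60% in size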
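Alpha7betagal+/- myoblasts (passage 13) were plated 16-24 hr, then exposed to compounds (1:260 dilution of DMSO stock) for 48 hours at 37C. After MPER lysis, β-galactosidase reporter activity was read as FDG fluorescence (ex 480/em 540) after 30 minutes.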
IL-2 act: activators of IL-2; IL-2 activation reporter assay, cell-based qHTS; stimulated with anti-CD3/CD4/CD28 beads; in transgenic mouse T cells; activation, % (series mostly up to about 46 µM); 360,000 compounds, 0.065% hits; AID 652025; in the data active = activation above about 50%; inconclusive = mostly about 30% to 49%; also: 0% is about no effect
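Unstimulated transgenic mouse T cells, 750 per well, received compound and, after 60 minutes, anti-CD3/anti-CD4 bead plus anti-CD28 stimulation. EGFP and DsRed were quantified after 18 hours.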
uPA generation: inhibitors of cell surface uPA generation; AID 540303; cell surface uPA generation assay, qHTS; Potency, µM (series often up to 38.3 µM), inactives show top-dose activity change, negative = inhibition, hits mostly inhibitors; 330,000 compounds, 0.31% hits; active = well fitted inhibition curve with a large enough effect; inconclusive = small, poorly fitted or top-dose-only effect; inactive = no such curve, though single readings can be large or run the other way; tested in mouse RAW 264.7 cells; also: potency is read from the fitted curve at half-maximal effect; % is scaled to controls: 0 for no effect and ±100 for the full control effect; nearly all actives have a fitted effect of over 55% in size
The depositor's hits bear a star; [ ] = dose if it differs, or a comment. Unless noted, calls follow the shape of the dose curve; as a rule, active = well fitted curve in the direction sought with a large enough effect; inconclusive = small, poorly fitted or top-dose-only effect, or another doubt; inactive = no such curve, though single readings can be large; an effect the other way counts as inactive or inconclusive.

`CCCN(CC)c1ccc(C(=O)NCC(=O)NCC(F)(F)F)cc1` gave ALOX12 inh 53%.
Screening O=C(c1cccnc1)N1CCC2(CC1)OCCN(Cc1ccccc1)C2=O returned ALOX12 inh 11%[176 µM].
CCCCCC(=O)N1C[C@H](n2cc(COC(=O)c3ccccc3)nn2)[C@@H](O)C[C@@H]1c1ccc(C)cc1 was read as Nrf2 activator 2%, ALOX12 inh 40µM*, Integrin act MD 21% and IL-2 act 2.
Screening O=C(Nc1ccc(-c2nc3cccnc3s2)cc1)C1CCCO1 (configuration not stated) returned Nrf2 activator -3%, ALOX12 inh 7%, Integrin act MD 8%, IL-2 act -3 and uPA generation 2.5µM*.
Screening C(=C\c1ccco1)/c1ccc2ccccc2n1 returned Nrf2 activator inconclusive, ALOX12 inh 40µM*, Integrin act MD -18%, IL-2 act -2 and uPA generation -4%.
Screening C=CCC(Nc1ccccc1)C12C=CC(O1)C(C(=O)OC)=C2C(=O)OC (configuration not stated) returned Nrf2 activator 11µM*, ALOX12 inh 48%, Integrin act MD -64%, IL-2 act -1 and uPA generation -12%.
Screening Fc1ccc(CNC(=S)NCc2ccc(Cl)c(Cl)c2)cc1 returned ALOX12 inh 32µM*.
`Cc1cnc(CNc2ncncc2-c2ccc(N(C)C)cc2)cn1` gave ALOX12 inh -22%.
`COc1ccccc1C(=O)NNC(=S)NC(=O)c1cc(OC)c(OC)c(OC)c1` gave Nrf2 activator 0%, ALOX12 inh 40µM*, Integrin act MD -10%, IL-2 act 1 and uPA generation inconclusive.
COC(=O)c1ccc(C(=O)NC(=S)Nc2nc3c(s2)CCCC3)cc1 was read as Nrf2 activator 9%, ALOX12 inh -8%, Integrin act MD 0%, IL-2 act 0 and uPA generation 0%.
COc1ccc(NC(=O)c2cc(-c3ccccn3)n[nH]2)cc1Cl was read as ALOX12 inh 0%.
O=C(NC1CCOC2(CCOCC2)C1)c1cn(CCN2CCNCC2)nn1 (configuration not stated) was read as ALOX12 inh 22µM*.
Cc1nonc1CC(=O)N1CCCC(c2n[nH]c(=O)n2-c2ccccc2)C1 (configuration not stated) was read as ALOX12 inh 49%.
`O=C1[C@H]2CN(Cc3cccc(Br)c3)C[C@H]2C(=O)N1Cc1ccc2c(c1)OCO2` gave ALOX12 inh 8%.
`CCNC(=O)[C@@H]1C[C@H](NC(=O)c2ccccc2)CN1Cc1scnc1C` gave ALOX12 inh 3%.
Screening CCC(=O)N1CCCN(CCOC)c2ccccc21 returned ALOX12 inh 33%.
Screening Clc1cccc(Cc2c(-c3ccco3)nc3c4ccccc4ccn23)c1 returned Nrf2 activator inconclusive, ALOX12 inh 10µM* and IL-2 act 0.
O=C(NCC(F)(F)F)C1CCN(c2ncnc3sc4c(c23)CCC4)CC1 was read as ALOX12 inh -1%.
For Cc1ccccc1N1Cc2c(NCC3CCCCC3)ncnc2N(C)CC1=O the results were ALOX12 inh 6%.
Screening O=C(O)Cc1c(O)ccc2ccccc12 returned Nrf2 activator 7%, ALOX12 inh inconclusive, Integrin act MD -17%, IL-2 act 3 and uPA generation 7%.
CCCC(NC(=S)NCC1CCCO1)C12CC3CC(CC(C3)C1)C2 (configuration not stated) was read as Nrf2 activator 0%, ALOX12 inh 40µM*, Integrin act MD 10%, IL-2 act -2 and uPA generation -11%.
O=C(O)C(c1c[nH]c2cc(F)ccc12)N1CCN(Cc2cccc3ccccc23)CC1 (configuration not stated) was read as ALOX12 inh 40µM*.
Screening NC(=O)COC(=O)c1cc(-c2ccccc2)nc2ccccc12 returned ALOX12 inh 7%.
